What was measured:
[1] = target: Tyrosine-protein kinase CSK (Homo sapiens) (UniProt P41240); conditions: at 1 µM;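 note: each value is an averaged inhibition reading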
[2] = target: T1, Discoidin domain-containing receptor 2 (Homo sapiens) (UniProt Q16832); conditions: at 0.1 µM
T1 sequence (whole entry): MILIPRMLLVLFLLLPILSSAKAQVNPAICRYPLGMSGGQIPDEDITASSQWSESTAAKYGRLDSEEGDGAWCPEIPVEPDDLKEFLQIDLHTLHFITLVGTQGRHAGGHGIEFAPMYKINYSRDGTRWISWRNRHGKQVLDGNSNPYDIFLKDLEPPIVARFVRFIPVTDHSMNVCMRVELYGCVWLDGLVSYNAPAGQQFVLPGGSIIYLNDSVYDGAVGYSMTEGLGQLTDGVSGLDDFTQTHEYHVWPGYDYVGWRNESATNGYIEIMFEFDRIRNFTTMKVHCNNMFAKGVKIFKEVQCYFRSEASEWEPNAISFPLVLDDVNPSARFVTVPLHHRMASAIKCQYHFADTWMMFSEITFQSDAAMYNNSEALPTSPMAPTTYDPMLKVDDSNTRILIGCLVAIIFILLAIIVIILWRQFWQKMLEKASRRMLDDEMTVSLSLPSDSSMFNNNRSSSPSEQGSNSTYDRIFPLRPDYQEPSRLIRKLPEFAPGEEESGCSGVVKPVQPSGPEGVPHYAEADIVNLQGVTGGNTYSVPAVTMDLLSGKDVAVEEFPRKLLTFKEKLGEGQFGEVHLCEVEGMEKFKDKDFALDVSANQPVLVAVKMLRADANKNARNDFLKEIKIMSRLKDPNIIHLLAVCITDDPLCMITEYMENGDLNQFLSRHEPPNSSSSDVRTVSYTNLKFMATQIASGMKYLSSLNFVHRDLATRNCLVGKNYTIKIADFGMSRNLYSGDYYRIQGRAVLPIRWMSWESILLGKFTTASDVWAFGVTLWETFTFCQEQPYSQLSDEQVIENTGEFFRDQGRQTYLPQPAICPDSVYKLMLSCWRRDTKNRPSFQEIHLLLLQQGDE

[3] = target: T1, Discoidin domain-containing receptor 2 (Homo sapiens); conditions: at 1 µM
[4] = target: Epidermal growth factor receptor (Homo sapiens) (UniProt P00533); conditions: at 0.1 µM
Chain of Epidermal growth factor receptor (Homo sapiens) (P00533 whole entry): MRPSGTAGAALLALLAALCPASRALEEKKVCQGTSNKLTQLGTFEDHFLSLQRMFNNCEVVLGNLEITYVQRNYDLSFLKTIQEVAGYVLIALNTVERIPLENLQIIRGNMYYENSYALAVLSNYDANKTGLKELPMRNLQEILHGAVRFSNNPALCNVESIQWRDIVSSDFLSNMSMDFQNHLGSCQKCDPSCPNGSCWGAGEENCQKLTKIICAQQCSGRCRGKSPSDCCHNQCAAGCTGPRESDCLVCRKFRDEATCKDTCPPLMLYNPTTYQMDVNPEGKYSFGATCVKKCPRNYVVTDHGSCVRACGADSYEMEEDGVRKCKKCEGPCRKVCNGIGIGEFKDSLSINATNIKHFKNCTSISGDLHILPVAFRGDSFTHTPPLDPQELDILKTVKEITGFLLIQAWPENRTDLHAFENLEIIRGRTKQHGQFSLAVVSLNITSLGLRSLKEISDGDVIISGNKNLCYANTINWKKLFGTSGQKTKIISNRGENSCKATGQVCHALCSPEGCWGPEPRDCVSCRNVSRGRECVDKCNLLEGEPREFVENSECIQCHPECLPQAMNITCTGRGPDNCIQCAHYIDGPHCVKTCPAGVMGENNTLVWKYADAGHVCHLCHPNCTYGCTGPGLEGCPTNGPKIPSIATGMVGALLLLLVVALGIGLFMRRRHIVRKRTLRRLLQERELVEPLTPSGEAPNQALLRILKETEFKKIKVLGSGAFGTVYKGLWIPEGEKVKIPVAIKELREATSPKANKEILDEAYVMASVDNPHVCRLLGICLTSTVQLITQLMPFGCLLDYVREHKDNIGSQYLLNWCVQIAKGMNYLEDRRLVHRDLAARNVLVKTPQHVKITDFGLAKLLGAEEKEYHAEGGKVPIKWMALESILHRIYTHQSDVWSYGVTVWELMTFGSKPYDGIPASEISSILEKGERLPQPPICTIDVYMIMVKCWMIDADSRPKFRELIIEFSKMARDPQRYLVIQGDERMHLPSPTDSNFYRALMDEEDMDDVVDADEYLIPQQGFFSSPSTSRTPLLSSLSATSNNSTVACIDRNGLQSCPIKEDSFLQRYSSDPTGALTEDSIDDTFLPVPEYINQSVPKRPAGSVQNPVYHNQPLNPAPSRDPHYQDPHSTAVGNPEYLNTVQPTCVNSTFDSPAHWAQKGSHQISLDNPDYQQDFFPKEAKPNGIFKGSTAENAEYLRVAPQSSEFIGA

[5] = target: Epidermal growth factor receptor (Homo sapiens) (UniProt P00533); conditions: at 1 µM
[6] = tested on: Epidermal growth factor receptor (Homo sapiens), P00533 [L858R]; conditions: at 0.1 µM
Chain of Epidermal growth factor receptor (Homo sapiens), P00533 [L858R] (P00533 whole entry L858R): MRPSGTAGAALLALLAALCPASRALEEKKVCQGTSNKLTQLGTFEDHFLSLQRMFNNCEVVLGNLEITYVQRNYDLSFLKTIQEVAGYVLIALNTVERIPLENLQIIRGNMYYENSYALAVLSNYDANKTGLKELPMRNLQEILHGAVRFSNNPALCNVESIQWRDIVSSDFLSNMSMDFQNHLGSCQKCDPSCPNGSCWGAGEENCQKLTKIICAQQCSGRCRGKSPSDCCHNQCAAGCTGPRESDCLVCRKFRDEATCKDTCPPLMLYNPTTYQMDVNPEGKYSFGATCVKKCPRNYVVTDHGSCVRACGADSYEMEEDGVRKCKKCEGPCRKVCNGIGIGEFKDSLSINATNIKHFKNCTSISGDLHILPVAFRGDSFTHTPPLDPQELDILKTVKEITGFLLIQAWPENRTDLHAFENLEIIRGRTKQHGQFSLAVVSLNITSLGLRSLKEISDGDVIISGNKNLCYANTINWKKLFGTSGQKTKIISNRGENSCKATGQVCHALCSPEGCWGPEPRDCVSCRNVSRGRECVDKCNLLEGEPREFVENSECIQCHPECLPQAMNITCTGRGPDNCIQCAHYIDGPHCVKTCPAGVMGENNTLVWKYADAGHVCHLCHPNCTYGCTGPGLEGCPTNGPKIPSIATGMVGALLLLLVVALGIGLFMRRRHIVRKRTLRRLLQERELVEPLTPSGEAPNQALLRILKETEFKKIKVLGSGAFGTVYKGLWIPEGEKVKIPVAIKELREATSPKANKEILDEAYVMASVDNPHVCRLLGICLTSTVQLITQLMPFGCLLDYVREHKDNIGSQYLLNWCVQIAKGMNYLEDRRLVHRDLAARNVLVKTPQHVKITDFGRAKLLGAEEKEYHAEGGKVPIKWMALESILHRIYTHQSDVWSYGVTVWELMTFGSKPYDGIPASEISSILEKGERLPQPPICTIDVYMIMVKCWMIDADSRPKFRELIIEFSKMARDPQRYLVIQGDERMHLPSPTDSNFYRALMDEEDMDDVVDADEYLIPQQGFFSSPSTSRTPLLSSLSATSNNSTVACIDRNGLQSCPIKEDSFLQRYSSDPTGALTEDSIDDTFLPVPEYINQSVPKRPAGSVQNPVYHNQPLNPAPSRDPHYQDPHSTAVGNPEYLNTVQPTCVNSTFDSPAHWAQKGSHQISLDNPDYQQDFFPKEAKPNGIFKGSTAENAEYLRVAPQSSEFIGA

[7] = tested on: Epidermal growth factor receptor (Homo sapiens), P00533 [L858R]; conditions: at 1 µM
[8] = tested on: Epidermal growth factor receptor (Homo sapiens), P00533 [L861Q]; conditions: at 0.1 µM
[9] = tested on: Epidermal growth factor receptor (Homo sapiens), P00533 [L861Q]; conditions: at 1 µM
[10] = tested on: Epidermal growth factor receptor (Homo sapiens), P00533 [T790M]; conditions: at 0.1 µM
[11] = tested on: Epidermal growth factor receptor (Homo sapiens), P00533 [T790M]; conditions: at 1 µM
[12] = tested on: Epidermal growth factor receptor (Homo sapiens), P00533 [L858R,T790M]; conditions: at 0.1 µM
Chain of Epidermal growth factor receptor (Homo sapiens), P00533 [L858R,T790M] (P00533 whole entry T790M/L858R, looked up): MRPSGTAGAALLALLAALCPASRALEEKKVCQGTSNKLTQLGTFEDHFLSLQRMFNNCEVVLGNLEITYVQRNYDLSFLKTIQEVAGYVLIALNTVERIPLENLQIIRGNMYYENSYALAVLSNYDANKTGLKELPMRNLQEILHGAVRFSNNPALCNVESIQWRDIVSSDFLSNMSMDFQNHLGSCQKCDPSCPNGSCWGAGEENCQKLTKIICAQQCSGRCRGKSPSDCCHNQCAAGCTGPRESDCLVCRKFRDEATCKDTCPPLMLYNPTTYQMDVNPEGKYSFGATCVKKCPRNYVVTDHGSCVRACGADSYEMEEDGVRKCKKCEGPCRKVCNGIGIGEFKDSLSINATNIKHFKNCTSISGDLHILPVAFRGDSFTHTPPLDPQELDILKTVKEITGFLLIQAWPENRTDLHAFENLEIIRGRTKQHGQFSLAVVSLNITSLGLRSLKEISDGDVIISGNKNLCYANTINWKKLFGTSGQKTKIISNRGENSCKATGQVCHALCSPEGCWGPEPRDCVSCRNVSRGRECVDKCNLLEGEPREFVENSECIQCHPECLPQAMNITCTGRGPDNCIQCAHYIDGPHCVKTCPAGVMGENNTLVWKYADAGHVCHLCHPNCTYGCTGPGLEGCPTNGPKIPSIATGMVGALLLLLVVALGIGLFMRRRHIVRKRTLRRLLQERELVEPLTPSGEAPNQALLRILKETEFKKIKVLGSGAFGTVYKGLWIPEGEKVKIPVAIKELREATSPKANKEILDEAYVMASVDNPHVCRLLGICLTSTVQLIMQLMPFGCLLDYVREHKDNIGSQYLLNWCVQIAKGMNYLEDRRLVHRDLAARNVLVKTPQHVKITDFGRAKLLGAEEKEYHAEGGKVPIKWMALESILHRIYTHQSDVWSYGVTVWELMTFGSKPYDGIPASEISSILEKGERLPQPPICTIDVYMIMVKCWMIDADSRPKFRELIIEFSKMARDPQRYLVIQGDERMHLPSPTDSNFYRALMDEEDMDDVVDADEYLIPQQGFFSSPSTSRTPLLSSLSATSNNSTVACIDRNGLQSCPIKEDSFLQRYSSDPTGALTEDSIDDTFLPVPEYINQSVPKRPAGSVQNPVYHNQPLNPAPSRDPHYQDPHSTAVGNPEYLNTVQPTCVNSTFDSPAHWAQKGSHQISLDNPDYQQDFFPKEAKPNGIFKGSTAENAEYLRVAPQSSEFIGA

[13] = tested on: Epidermal growth factor receptor (Homo sapiens), P00533 [L858R,T790M]; conditions: at 1 µM
[14] = target: Ephrin type-A receptor 2 (Homo sapiens) (UniProt P29317); conditions: at 0.1 µM
[15] = target: Ephrin type-A receptor 2 (Homo sapiens) (UniProt P29317); conditions: at 1 µM
[16] = target: T2, Ephrin type-A receptor 3 (Homo sapiens) (UniProt P29320); conditions: at 0.1 µM
T2 sequence (whole entry): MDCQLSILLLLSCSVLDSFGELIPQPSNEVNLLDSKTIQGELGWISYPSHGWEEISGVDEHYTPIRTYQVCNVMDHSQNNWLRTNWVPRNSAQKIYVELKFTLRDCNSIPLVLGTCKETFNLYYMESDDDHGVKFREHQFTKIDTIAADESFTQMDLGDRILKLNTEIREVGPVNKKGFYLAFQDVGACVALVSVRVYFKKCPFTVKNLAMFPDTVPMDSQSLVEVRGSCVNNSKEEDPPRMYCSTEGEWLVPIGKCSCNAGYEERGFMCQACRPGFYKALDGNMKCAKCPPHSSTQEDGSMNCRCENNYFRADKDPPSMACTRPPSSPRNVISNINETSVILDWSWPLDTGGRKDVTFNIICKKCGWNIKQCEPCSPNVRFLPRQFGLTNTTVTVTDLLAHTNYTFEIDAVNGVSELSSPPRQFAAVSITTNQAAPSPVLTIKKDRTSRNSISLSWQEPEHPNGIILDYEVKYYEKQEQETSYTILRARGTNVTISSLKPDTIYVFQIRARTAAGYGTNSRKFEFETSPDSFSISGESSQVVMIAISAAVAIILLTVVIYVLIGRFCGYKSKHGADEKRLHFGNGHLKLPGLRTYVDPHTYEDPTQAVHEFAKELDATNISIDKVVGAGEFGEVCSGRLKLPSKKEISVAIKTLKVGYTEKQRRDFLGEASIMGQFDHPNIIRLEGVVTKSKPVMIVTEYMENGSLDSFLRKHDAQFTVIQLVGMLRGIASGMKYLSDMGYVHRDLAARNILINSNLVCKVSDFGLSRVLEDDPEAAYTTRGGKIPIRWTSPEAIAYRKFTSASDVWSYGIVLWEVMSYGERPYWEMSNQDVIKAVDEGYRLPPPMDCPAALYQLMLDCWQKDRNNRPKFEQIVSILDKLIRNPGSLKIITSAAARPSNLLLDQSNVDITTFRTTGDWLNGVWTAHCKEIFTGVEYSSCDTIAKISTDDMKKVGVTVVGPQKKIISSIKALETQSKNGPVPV

[17] = target: T2, Ephrin type-A receptor 3 (Homo sapiens); conditions: at 1 µM
[18] = target: Ephrin type-A receptor 4 (Homo sapiens) (UniProt P54764); conditions: at 0.1 µM
Chain of Ephrin type-A receptor 4 (Homo sapiens) (P54764 whole entry): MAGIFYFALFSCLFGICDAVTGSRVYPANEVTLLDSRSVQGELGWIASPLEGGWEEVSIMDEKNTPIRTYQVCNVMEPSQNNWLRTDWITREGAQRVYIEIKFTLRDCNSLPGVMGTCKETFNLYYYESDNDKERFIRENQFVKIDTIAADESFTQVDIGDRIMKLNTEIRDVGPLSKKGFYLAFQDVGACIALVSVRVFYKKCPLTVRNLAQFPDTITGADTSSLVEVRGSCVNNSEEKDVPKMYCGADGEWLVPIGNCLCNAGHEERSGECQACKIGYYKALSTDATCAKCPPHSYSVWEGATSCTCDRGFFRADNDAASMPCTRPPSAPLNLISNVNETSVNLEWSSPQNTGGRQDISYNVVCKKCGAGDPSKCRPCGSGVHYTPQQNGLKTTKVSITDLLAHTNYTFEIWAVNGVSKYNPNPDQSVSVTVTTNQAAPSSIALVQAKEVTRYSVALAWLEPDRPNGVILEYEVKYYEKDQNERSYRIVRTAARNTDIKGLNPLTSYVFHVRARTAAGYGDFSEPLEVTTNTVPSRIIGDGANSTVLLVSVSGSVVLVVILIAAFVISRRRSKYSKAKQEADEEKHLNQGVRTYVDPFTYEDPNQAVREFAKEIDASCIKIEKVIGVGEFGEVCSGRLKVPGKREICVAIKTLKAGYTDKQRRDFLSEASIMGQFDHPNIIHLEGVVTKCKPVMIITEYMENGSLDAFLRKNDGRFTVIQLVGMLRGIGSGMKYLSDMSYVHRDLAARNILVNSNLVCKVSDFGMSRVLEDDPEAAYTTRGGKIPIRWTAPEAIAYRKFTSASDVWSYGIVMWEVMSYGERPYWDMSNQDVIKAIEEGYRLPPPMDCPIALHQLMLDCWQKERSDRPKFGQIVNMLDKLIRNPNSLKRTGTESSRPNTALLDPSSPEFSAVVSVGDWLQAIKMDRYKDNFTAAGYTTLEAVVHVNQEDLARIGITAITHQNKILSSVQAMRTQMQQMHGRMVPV

[19] = target: Ephrin type-A receptor 4 (Homo sapiens) (UniProt P54764); conditions: at 1 µM
[20] = target: T3, Ephrin type-B receptor 2 (Homo sapiens) (UniProt P29323); conditions: at 0.1 µM;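 note: reported as mean inhibition of EPHB2, from the GSK PKIS dataset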
T3 sequence (whole entry): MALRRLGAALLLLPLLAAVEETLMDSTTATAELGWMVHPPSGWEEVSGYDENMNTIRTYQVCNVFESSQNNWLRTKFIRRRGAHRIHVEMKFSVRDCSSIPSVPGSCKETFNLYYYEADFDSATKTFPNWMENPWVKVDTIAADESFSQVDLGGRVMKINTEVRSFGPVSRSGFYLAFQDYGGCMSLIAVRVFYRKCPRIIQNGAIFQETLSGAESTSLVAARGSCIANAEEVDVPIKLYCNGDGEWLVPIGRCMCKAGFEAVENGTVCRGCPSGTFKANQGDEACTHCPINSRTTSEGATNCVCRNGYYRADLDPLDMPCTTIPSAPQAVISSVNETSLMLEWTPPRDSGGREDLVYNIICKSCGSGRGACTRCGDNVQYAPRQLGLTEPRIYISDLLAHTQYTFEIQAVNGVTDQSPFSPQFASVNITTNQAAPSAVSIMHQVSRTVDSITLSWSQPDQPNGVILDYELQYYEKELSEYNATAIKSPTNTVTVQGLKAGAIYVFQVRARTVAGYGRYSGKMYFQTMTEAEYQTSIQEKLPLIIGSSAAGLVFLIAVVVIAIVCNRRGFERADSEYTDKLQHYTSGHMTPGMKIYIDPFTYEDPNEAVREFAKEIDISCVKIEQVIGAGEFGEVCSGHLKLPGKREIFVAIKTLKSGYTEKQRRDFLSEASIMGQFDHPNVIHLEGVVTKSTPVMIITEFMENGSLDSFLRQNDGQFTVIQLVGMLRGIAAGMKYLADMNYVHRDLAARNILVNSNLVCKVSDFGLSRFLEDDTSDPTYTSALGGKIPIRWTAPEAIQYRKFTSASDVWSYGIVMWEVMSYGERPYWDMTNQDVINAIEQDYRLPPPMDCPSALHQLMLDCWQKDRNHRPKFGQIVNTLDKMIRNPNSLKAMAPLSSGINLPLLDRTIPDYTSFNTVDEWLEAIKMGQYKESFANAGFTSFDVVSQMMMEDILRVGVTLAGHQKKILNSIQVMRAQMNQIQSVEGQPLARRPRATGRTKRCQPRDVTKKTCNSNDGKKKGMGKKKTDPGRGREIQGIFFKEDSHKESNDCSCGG

Chain of Tyrosine-protein kinase CSK (Homo sapiens) (P41240 2-450 limits assumed): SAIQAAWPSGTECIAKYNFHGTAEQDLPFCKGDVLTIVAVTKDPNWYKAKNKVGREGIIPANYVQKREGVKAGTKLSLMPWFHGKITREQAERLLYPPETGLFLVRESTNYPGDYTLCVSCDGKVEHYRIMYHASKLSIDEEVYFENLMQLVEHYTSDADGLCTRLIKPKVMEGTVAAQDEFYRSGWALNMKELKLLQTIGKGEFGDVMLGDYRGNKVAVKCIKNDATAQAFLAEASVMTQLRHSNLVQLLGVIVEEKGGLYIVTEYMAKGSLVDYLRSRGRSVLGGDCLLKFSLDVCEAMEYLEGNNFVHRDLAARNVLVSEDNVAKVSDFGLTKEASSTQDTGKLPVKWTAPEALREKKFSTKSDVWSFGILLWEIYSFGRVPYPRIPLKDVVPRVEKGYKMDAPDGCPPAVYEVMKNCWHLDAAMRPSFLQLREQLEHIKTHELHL

Row | SMILES | inhibition [1] [%] | inhibition [2] [%] | inhibition [3] [%] | inhibition [4] [%] | inhibition [5] [%] | inhibition [6] [%] | inhibition [7] [%] | inhibition [8] [%] | inhibition [9] [%] | inhibition [10] [%] | inhibition [11] [%] | inhibition [12] [%] | inhibition [13] [%] | inhibition [14] [%] | inhibition [15] [%] | inhibition [16] [%] | inhibition [17] [%] | inhibition [18] [%] | inhibition [19] [%] | inhibition [20] [%]
1 | CCc1cccc(NC(=O)Nc2ccc(Oc3ccc4nc(NC(=O)OC)[nH]c4c3)cc2)c1 | 3.75 | 78 | 80.2 | 8 | 7.33 | 2.52 | 5.42 | 0.96 | 2.05 | 1.06 | 1.6 | 3.59 | 4.31 | 49.4 | 65.7 | 13.9 | 10.1 | 52.3 | 72.3 | 44.5
2 | O=C1Nc2ccc(C(=O)c3ccco3)cc2C1=Cc1cc(Cl)c(O)c(Cl)c1 | 7.85 | 2.1 | 6.8 | 1.89 | 5.16 | 4.06 | 13.7 | 3.88 | 19.6 | 1.42 | 1.86 | 1.63 | 4.94 | -2.48 | -0.21 | 2.92 | 6.1 | 8.25 | 14.3 | 10.7
3 | CC1=C(C(=O)Nc2ccc3[nH]ncc3c2)C(c2ccc(Cl)c(Cl)c2)CC(=O)N1 (stereo not given) | 4.23 | 3.12 | 3.67 | 6.77 | 8.22 | 1.45 | 5.4 | 1.95 | 0.96 | 0.19 | 0.85 | 2.39 | 12.1 | -0.63 | 0.57 | 3.06 | 2.8 | 6.53 | 4.28 | 7.7
4 | Cc1cc(O)cc(C)c1/C=C/c1cncc(-c2nn[nH]n2)c1 | 43.4 | 1.73 | 6.08 | -1.53 | 15.8 | 10.4 | 56.9 | 3.95 | 21.2 | 2.17 | 3.37 | 2.15 | 2.05 | 39.5 | 84.4 | 12.4 | 34.8 | 37.4 | 87.6 | 15.1
5 | Fc1cccc(COc2ccc(Nc3ncnc4sc(-c5cccs5)cc34)cc2Cl)c1 | 3.11 | -0.48 | 0.6 | – | – | – | – | – | – | – | – | – | – | -3.04 | -2.75 | -3.5 | -1.54 | -0.88 | 2.82 | 5.23
6 | CCn1c(-c2nonc2N)nc2c(N3CCCC3)nccc21 | -3.39 | 0.93 | 1.39 | 9.47 | 13 | -0.34 | -1.9 | 0.82 | 2.63 | -1.01 | -1.06 | 0.11 | 0.62 | -5.01 | -4.35 | -5.79 | -2.29 | -6.53 | -8.11 | -2.18
7 | O=C1NC(=O)C(c2ccccc2Cl)=C1Nc1cccc(O)c1 | 3.08 | -0.34 | -0.1 | 2.49 | 5.23 | 3.81 | 3.71 | 0.72 | 3.71 | 1.27 | 0.02 | 0.56 | 1.35 | 2.61 | 1.5 | 2.51 | 2.67 | 5.56 | 2.36 | 5.61
8 | CC(=O)Nc1cccc(C#Cc2cncnc2Nc2ccc(OCc3cccc(F)c3)c(Cl)c2)n1 | 3.91 | 2.33 | 1.71 | 69.5 | 77.7 | 24.8 | 72.5 | 29.1 | 55.6 | 0.03 | 9.1 | -2.43 | 3.75 | 2.75 | 1.53 | 0.44 | 0.58 | 1.13 | 5.16 | -1.46
9 | O=C1NC(=O)C(N2CCc3ccccc32)=C1c1ccc(Cl)cc1 | 0.75 | 3.2 | 8.8 | -0.66 | 3.22 | -1.38 | 5.23 | 4.7 | 2.74 | 2.82 | -0.47 | 1.35 | 2.67 | 1.33 | 1.75 | 3.76 | 3.61 | 8.28 | 3.43 | 5.72
10 | Cc1ccc(C(=O)NC2CCCCC2)cc1-c1ccc(C(=O)NCC2CC2)cc1 | 1.73 | 3.79 | 6.99 | 10.6 | 14.3 | 1.02 | 0.13 | 1.18 | 0.87 | 0.94 | -2.05 | -0.59 | -0.67 | 2.02 | 1.67 | 5.5 | 5.14 | 8.35 | 3.57 | 6.79
11 | NC(=O)c1cccc(Nc2nccc(Nc3cccc4[nH]ncc34)n2)c1 | 26.5 | 19.9 | 77.6 | 2.96 | 24.1 | 13.4 | 70.1 | 3.36 | 27.8 | -1.89 | -2.41 | -5.66 | 8.31 | 7.85 | 53.6 | 40.2 | 72.9 | 31 | 81.1 | 30.4
12 | Cc1nnc(-c2ccc(C)c(-c3ccc(C(=O)Nc4cccc(C#N)c4)cc3)c2)o1 | 6.38 | 1.45 | 1.83 | 6.74 | 8.18 | 0.95 | 3.01 | 1.88 | 2.37 | 1.41 | 2.44 | 0.19 | 2.34 | -0.29 | -0.3 | 4.6 | 2.95 | 6.99 | 4.3 | 5.86
13 | O=C1NC(=O)C(c2cccc(Cl)c2)=C1Nc1ccc(O)c(Cl)c1 | -5.59 | -1.25 | -1.13 | -0.21 | 1.12 | -2.01 | -0.47 | -0.43 | -0.33 | -0.72 | -0.85 | 0.92 | 0.61 | 0.74 | 1.32 | 0.53 | -2.04 | 1.17 | -8.81 | -3.19

From ChEMBL document CHEMBL1961873, “Compounds: GSK PKIS; Assays: Nanosyn kinase panel” (2012)
